# Measurements: PubChem BioAssay (NCI)
# This is part of a sample that, as a whole, favours compounds with a hit. Of some 83,000 tested, about 20% had one in any assay.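 A percent growth of 40 corresponds to 60% growth inhibition; 0 means no net growth; -100 means all cells died. Active threshold: below 10.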 A number with no mark means an inactive call. Calls of active or inactive are those of the source.
# How the values were obtained:
# Experiment in all cases: NCI-60 one-dose screen, 48 h (100 = growth as untreated, 0 = no growth, -100 = all killed)
# Details in all cases: 10 µM
# [1] = tested on: RPMI-8226 leukemia
# [2] = tested on: OVCAR-8 ovarian
# [3] = tested on: OVCAR-5 ovarian
# [4] = tested on: OVCAR-4 ovarian
# [5] = tested on: SK-OV-3 ovarian
# [6] = tested on: IGROV1 ovarian
# [7] = tested on: OVCAR-3 ovarian
# [8] = tested on: HS 578T breast
# [9] = tested on: NCI/ADR-RES ovarian
# [10] = tested on: T-47D breast
# [11] = tested on: BT-549 breast
# [12] = tested on: MDA-MB-435 melanoma
# [13] = tested on: SW-620 colon
# [14] = tested on: MCF7 breast
# [15] = tested on: HCC-2998 colon
# [16] = tested on: KM12 colon
# [17] = tested on: HCT-116 colon
SMILES,growth [1],growth [2],growth [3],growth [4],growth [5],growth [6],growth [7],growth [8],growth [9],growth [10],growth [11] [%],growth [12],growth [13],growth [14],growth [15],growth [16],growth [17]
Cc1c(Cl)cccc1NC(=O)c1sc2nc3c(cc2c1N)C(=O)CCC3,5.08% (active),13.5%,31.8%,40.4%,14.4%,9.61% (active),-40.1% (active),17.1%,2.57% (active),54.5%,49.9,-43.6% (active),18.3%,13.5%,25.8%,11.1%,
O=S(=O)(NCCNc1nccc(-c2c(-c3ccc(F)cc3)nc3sccn23)n1)c1ccc2ccccc2c1,60.2%,69.6%,130%,96.2%,85.2%,49.4%,87.9%,111%,84.4%,61.9%,92.5,56.4%,97.5%,38.2%,82.6%,75.6%,61.8%
COc1ccc2c(c1)C(=O)c1c-2c(=O)n(CCCN(C)C)c2cc(OC)c(OC)cc12,66.6%,62.1%,130%,74.4%,69.9%,67.2%,94.9%,119%,58.7%,81.2%,86.1,80.9%,56.8%,28.4%,82.8%,69.5%,53.1%
Nc1cc2c(cc1Cl)-c1ccc([N+](=O)[O-])cc1/C2=N\O,44.7%,99.5%,145%,88.9%,97%,57.1%,86.6%,106%,95.1%,101%,89,51.3%,38.6%,79.2%,97.3%,65%,43.2%
O=C(CC(NC(=O)OCc1ccccc1)C(=O)OCc1ccccc1)OCc1ccccc1 (configuration not stated),99.2%,99%,103%,109%,95.1%,108%,110%,97.9%,98%,100%,112,102%,91.6%,102%,,108%,97.4%
COc1cc(C2CC(c3ccc(Nc4ccnc5cc(Cl)ccc45)cc3)=NN2c2ccc(Cl)cc2)cc(OC)c1OC (configuration not stated),44.7%,53.8%,80.6%,69.7%,79.2%,57.5%,38%,61.6%,29.6%,41.3%,68.4,,39.4%,29.4%,55.4%,30.5%,46.6%
CCCCCCCCCCCCCCCCN(C(C)c1ccccc1)S(=O)(=O)c1ccc(OC)c(N)c1 (configuration not stated),103%,104%,104%,92.1%,112%,129%,107%,126%,98.7%,113%,,108%,99.7%,95.9%,97.6%,100%,101%
N#CCCN1C/C(=C/c2ccc(Cl)cc2)C(=O)/C(=C/c2ccc(Cl)cc2)C1,-15.5% (active),-22% (active),4.05% (active),8.18% (active),-10.2% (active),-66.7% (active),-48.6% (active),-9.16% (active),11.1%,8.7% (active),,-66.5% (active),-48.4% (active),-10.2% (active),-84.6% (active),,-54.5% (active)
CCCCN(CCCC)c1cc(C(=O)CCCCCN)c2ccccc2n1,-67.9% (active),9.35% (active),105%,100%,101%,-73.6% (active),-96.9% (active),96%,71.6%,92.9%,68.2,,39.8%,40%,-31.4% (active),-93.3% (active),-95.6% (active)
Cc1cc(Cc2cc(C)c(O)c(C)c2)cc(C)c1O,58.2%,61.9%,106%,77.1%,53%,45.2%,28.2%,33.8%,19.4%,52.8%,,-29% (active),21.6%,22.8%,74.4%,39.4%,30.6%
COc1cc(-c2cc(/C=C3\C(=O)Nc4ccccc43)[nH]n2)cc(OC)c1OC,24.3%,40.8%,77.6%,42%,87.5%,43%,57.8%,49.6%,35.2%,20.9%,34.7,,60.2%,,87.4%,10.3%,47.3%
